# Results as given in PubChem BioAssay AID540276 (National Center for Advancing Translational Sciences (NCATS), 2011).
# The campaign covered roughly 300,000 compounds. About 5,400 (1.8%) were called active. Not shown: some 28% with an inconclusive outcome. Calls come from the whole dose curve; tested in HEK293 cells. Shown is part of a subset that was picked to be rich in actives. Where a call stands in place of a potency, no number is given.
# Assay: qHTS for inhibitors of binding or entry into cells for Marburg Virus
# Conditions: Marburg virus pseudotyped entry inhibition, cell reporter; series mostly up to 37.8 µM
# Potency is the fitted concentration of half-maximal effect.
row,SMILES,Potency
1,CN1CCN(c2ccc([N+](=O)[O-])c(Sc3nc4ccccc4[nH]3)c2)CC1,inactive
2,O=C(Cc1c[nH]c2ccccc12)OCCOC(=O)Cc1c[nH]c2ccccc12,18.3 µM (active)
3,Cc1nn2c(c1-c1ccccc1)N=C(c1ccco1)CC2c1ccccc1 (centres undefined),0.517 µM (active)
4,COc1ccccc1NC(=O)C(C)OC(=O)c1ccc(-n2cnnn2)cc1 (centres undefined),inactive
5,Cc1nnc(SCC(=O)N2c3ccccc3C(C)(c3ccc(Cl)cc3)CC2(C)C)s1 (centres undefined),10 µM (active)
6,COc1cc(-c2cc(C(=O)OCC(=O)Nc3ccc4c(c3)OCO4)c3ccccc3n2)cc(OC)c1OC,inactive
7,COc1ccc([C@H]2C(C#N)=C(N)Oc3n[nH]c(C)c32)cc1CSc1ccccn1,inactive
8,c1ccc2c(c1)[I+]c1ccccc1-2,0.282 µM (active)
9,C(=N/Nc1cc(N2CCOCC2)nc(N2CCOCC2)n1)/c1ccccc1,2.51 µM (active)
10,O=C1NCC(Nc2ccccc2)C(=O)N1 (centres undefined),inactive
11,CCOc1cc(C=NNC(=O)CCCC(=O)NN=Cc2ccc(O)c(OCC)c2)ccc1O,inactive
12,CCC(=O)N1CCc2cc(Br)c(S(=O)(=O)NCCN3CCCCC3CC)cc21 (centres undefined),inactive
13,CCn1nnc2cc(C(=O)Nc3ccc(C(=O)OC(C)C)cc3)ccc21,inactive
14,O=C(CN1C(=O)/C(=C\c2ccc(C(F)(F)F)cc2)Sc2ccccc21)NCc1ccco1,inactive
15,COc1ccc(-c2nn(-c3ccccc3)cc2/C=C\C(=O)N2CCOCC2)cc1[N+](=O)[O-],inactive
16,Cc1cnc(NC(=O)CSc2nnc(-c3ccc(Cl)cc3Cl)n2N)s1,inactive
17,Cc1cc([N+](=O)[O-])c(=O)[nH]c1C,inactive
18,COC(=O)c1sc2ncccc2c1OCc1ccc(Cl)cc1Cl,inactive
19,CC(C)(C)c1cc(C(=O)NN)n(Cc2ccc(Cl)cc2Cl)n1,11.2 µM (active)
20,O=C(N/N=C/C=C/c1ccco1)c1cccs1,inactive
21,CSc1nc2ccc(C)cc2c(=O)n1-c1cccnc1,inactive
22,CN1C(CC(=O)Nc2ccc(Br)cc2)c2ccccc2CC1(C)C (centres undefined),11.2 µM (active)
23,CCN(CC)CCNc1ccc(Cl)cc1[N+](=O)[O-],inactive
24,Cc1ccc(-c2nn(-c3ccc(F)cc3)cc2C(=O)NCC(c2cccs2)N2CCOCC2)cc1 (centres undefined),inactive
25,CSc1ccc(S(=O)(=O)N2CCC(C(=O)NCc3ccncc3)CC2)cc1,inactive
26,Cc1cc(S(=O)(=O)Nc2ccc(C(=O)NCC(c3ccco3)N3CCCC3)cc2)ccc1F (centres undefined),inactive

row,SMILES,Potency
1,Cc1ccc(CN(C(=O)c2sc3ccccc3c2Cl)C2CCS(=O)(=O)C2)cc1 (centres undefined),inactive
2,CCOC(=O)CSC1=c2ccccc2=NC1c1cccs1 (centres undefined),inactive
3,COc1ccc(-n2ncc3c2CC(C)(C)CC3NC(=O)CCc2c(C)nn(C)c2C)cc1 (centres undefined),inactive
4,CC1CCN(C(=O)C2CCN(S(=O)(=O)N3CCC4(CC3)OCCO4)CC2)CC1,inactive
5,CCOc1cc(CNn2c(C)nnc2SCC(=O)NC(C)(C)C)ccc1OCC(=O)NC(C)(C)C,inactive
6,C/C(=N\NC(=O)C1(C)CC1(Br)Br)c1ccc(C)cc1C (centres undefined),inactive
7,CC(OC(=O)c1ccc(Cl)cc1O)C(=O)NCCC1=CCCCC1 (centres undefined),inactive
8,CN(CC(O)COc1ccc(S(=O)(=O)N2CCOCC2)cc1Cl)C1CCCCC1 (centres undefined),10 µM (active)
9,CC1CN(Cc2ccco2)C(=S)N(c2ccccc2)C1=O (centres undefined),inactive
10,COc1ccc(S(=O)(=O)Nc2ccc(S(=O)(=O)N3CCCCC3)cc2)cc1OC,inactive
11,O=C(c1ccc(N2CCOCC2)c([N+](=O)[O-])c1)N1CCN(c2ccccc2F)CC1,inactive
12,c1ccc(C(CN2CCCCC2)c2ccccc2)cc1,inactive
13,O=C(c1cnn(-c2ccc(Cl)cc2)c1)c1ccccc1O,3.55 µM (active)
14,COc1ccc(NC(=O)c2nc(-n3nc(C)cc3C)ccc2Cl)cc1Cl,inactive
15,O=C1CCCCC1Sc1ccc(Cl)cc1[N+](=O)[O-] (centres undefined),inactive
16,COc1cc(/C=N/Nc2nc3ccccc3s2)ccc1O,10 µM (active)
17,CC(C)Cn1cnc2c1c(=O)n(CC(=O)NN)c(=O)n2Cc1ccccc1,inactive
18,O=C(CCCO)N/N=C/c1cc(Br)ccc1O,inactive
19,CC(CN1CCCCC1)c1ccccc1 (centres undefined),inactive
20,O=C(NN=CC=Cc1ccccc1)C(O)C(O)C(=O)NN=CC=Cc1ccccc1 (centres undefined),inactive
21,COc1ccccc1OCC(O)CN1CCOCC1 (centres undefined),inactive
22,Cc1ccc(Oc2cnn(-c3ccccc3)c(=O)c2Br)cc1,inactive
23,Cc1ccc2nc(SCC(=O)NC3CCCC3)[nH]c2c1,inactive
24,COc1cccc(/C=N/Nc2ncc(C(F)(F)F)cc2Cl)c1O,0.794 µM (active)
25,COc1ccc(CCNC(=O)c2ccccc2OCc2ccccc2)cc1,inactive
26,CC(=O)c1ccc(NC(=O)C(C)OC(=O)c2ccc(NS(=O)(=O)c3ccc4[nH]c(=O)[nH]c4c3)cc2)cc1 (centres undefined),inactive

row,SMILES,Potency
1,O=C(Oc1cccc(C(=S)N2CCOCC2)c1)c1cccc(Cl)c1,inactive
2,O=C(NNC(=S)Nc1ccccc1)c1cccc(S(=O)(=O)N2CCOCC2)c1,inactive
3,Cc1noc(C)c1CSCC(=O)N(CCC(C)C)c1c(N)n(Cc2ccccc2)c(=O)[nH]c1=O,inactive
4,O=C(NCc1nnc(SCC(=O)N2CCCCCC2)o1)c1ccc(F)cc1,inactive
5,Cc1c(Cl)cccc1NC(=S)NCC(O)c1ccccc1 (centres undefined),inactive
6,CC[C@]12c3[nH]c4ccc(Cl)cc4c3CCN1C(=O)[C@@H](CC(=O)NCCCOC)C[C@@H]2C(=O)N1CCN(C(=O)c2ccco2)CC1,inactive
7,COc1ccc2nc(Nc3nc4cc5c(cc4s3)OCCO5)sc2c1,inactive
8,O=c1oc2ccccc2c(=O)c2ccccc12,inactive
9,O=C(Nc1ccccc1Cl)/C(Cl)=C(\Cl)S(=O)c1ccccc1 (centres undefined),3.16 µM (active)
10,COC(=O)N(C)C1=C(C(=O)N2CCOCC2)CCCC1,inactive
11,CCOC(=O)Cc1[nH]nc2c1[C@H](c1cc(OC)ccc1OC)C(C#N)=C(N)O2,inactive
12,CCC(C)C(=O)Nc1ccccc1N1CCN(c2ccc(F)cc2)CC1 (centres undefined),12.6 µM (active)
13,CN(Cc1ccccc1)Cc1ccccc1F,inactive
14,Cc1cccc(NC(=O)c2cccnc2Cl)n1,inactive
15,COc1ccc(NS(=O)(=O)c2ccc(N3CCOCC3)c(NC(=O)c3ccccc3Br)c2)cc1,2.51 µM (active)
16,COc1ccc(/C=C/c2noc(-c3ccccc3OC(C)=O)n2)cc1,11.2 µM (active)
17,CCc1ccc(NC(=O)C(=O)NNC(=O)c2cccs2)cc1,inactive
18,COc1ccc2c(c1)c(=Cc1ccc(N(C)C)cc1)c1cc(-c3ccccc3)[n+](C)n12,4.47 µM (active)
19,Cc1c(NC(=O)CN(C)CC(=O)Nc2ccc(F)c(F)c2F)c(=O)n(-c2ccccc2)n1C,inactive
20,CC1CCCCC1NC(=O)COc1ccc(C#N)cc1 (centres undefined),inactive
21,Cn1c(Cc2cccc3ccccc23)nnc1SCC(=O)N1CCN(c2cccc(Cl)c2)CC1,12.6 µM (active)
22,COCCn1c(C)cc(C2=NNC(=Nc3ccc(F)cc3)SC2)c1C,inactive
23,c1ccc(-c2ccccc2OCCN2CCCCC2)cc1,14.6 µM (active)
24,CN(Cc1ccccc1)C(=O)C1CCCN(c2ncnc3c2nc2n3CCCCC2)C1 (centres undefined),inactive
25,C=CC1=C(C)C2=NC1=CC1=NC(=CC3=NC(=CC4=NC(=C2)C(C)=C4CCC(=O)O)C(CCC(=O)O)=C3C)C(C=C)=C1C,inactive
26,O=C(COc1ccccc1F)NNC(=O)c1ccc(N2CCCCC2)c([N+](=O)[O-])c1,inactive

row,SMILES,Potency
1,Cc1ccc2[nH]cc(CCNC(=O)c3ccc([N+](=O)[O-])cc3)c2c1,inactive
2,CCOc1ccc(CN2CCN(Cc3ccc4cc(F)ccc4n3)CC2CCO)cc1 (centres undefined),10 µM (active)
3,CC(C)C(c1nnnn1CCc1ccccc1)N1CCN(C(=O)c2ccco2)CC1 (centres undefined),inactive
4,Cn1nnnc1SCC(=O)Nc1sccc1C(N)=O,inactive
5,N#CC1(Nc2ccc(-c3ccc(Cl)cc3)cc2)CCCC1,inactive
6,COc1cnn(-c2ccc([N+](=O)[O-])cc2)c(=O)c1Cl,inactive
7,COc1cccc(/C=N/Nc2ccc(S(=O)(=O)Nc3ccccc3C(=O)O)cc2[N+](=O)[O-])c1O,inactive
8,Cc1cc(C(=O)NNC(=O)c2cccc(S(=O)(=O)N3CCOCC3)c2)c2ccccc2n1,inactive
9,CC(NC(=O)COC(=O)c1ccc2ccccc2n1)c1ccccc1 (centres undefined),inactive
10,Cc1ccc(NC(=O)COc2coc(CN3CCc4ccccc4C3)cc2=O)cc1Cl,inactive
11,CC(=O)c1cccc(NC(=O)Nc2ccc(C)cc2)c1,inactive
12,C#CC(C)(CC)NC(=O)Cn1nnc(-c2ccc(OCc3c(F)cccc3Cl)cc2)n1 (centres undefined),inactive
13,Oc1ccc2ccccc2c1C=Nc1ccccc1,inactive
14,O=C(COC(=O)c1cccnc1Cl)Nc1ccc(S(=O)(=O)N2CCOCC2)cc1,inactive
15,CC(=NNC(=O)c1ccc2nc[nH]c2c1)c1ccc(Br)cc1,inactive
16,CCOc1ccc(C(O)Cn2c(=N)n(CCN3CCCCC3)c3ccccc32)cc1 (centres undefined),18.3 µM (active)
17,Cc1ccc(C)c(C(C)NC(=O)C2CCCO2)c1 (centres undefined),inactive
18,N=c1n(CCc2ccccc2)c2ccccc2n1Cc1ccccc1F,5.17 µM (active)
19,CCn1c(SCC(=O)NC2CCCC2)nnc1-c1ccoc1C,inactive
20,Cc1ccc(NNC(=O)c2c(F)cccc2Cl)cc1Cl,inactive
21,Cn1c(Cl)cnc1[C@H]1CC(=O)c2cc(Cl)ccc2O1,10 µM (active)
22,O=C(O)C1C2C=CC(O2)C1C(=O)Nc1ccccn1 (centres undefined),inactive
23,O=C(Nc1cccc(Cl)c1N1CCOCC1)c1cccnc1,inactive
24,Cc1ccnc(NC(=O)c2ccoc2C)c1,inactive
25,CC(C)(C)C(=O)Nc1cccc(-c2ccc[nH]2)n1,inactive
26,Cc1nnc(SCC(=O)N2CCc3ccccc3C2)s1,inactive
